aSyn UTR inh: MLPCN primary screen, SNCA 5' untranslated region. alpha-synuclein 5'UTR reporter, inhibitor activity. inhibition, % (tested at 7.5 µM). actives 0.82% (n = 300,000); in the data active means inhibition above about 60%; inconclusive means no clear call, values can overlap the other calls;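 further: H4 neuroglioblastoma cells stably carrying SNCA 5'UTR luciferase fusion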
IEC-6 tox: kills IEC-6 intestinal cells in KLF5 counter-screen | inhibition, % at 5 µM | actives 0.78% (n = 290,000) | IEC-6 cytotoxicity, luminescence viability; in the data active means inhibition above about 22%
BaF3 parental: counter-screen for JAK2V617F inhibitors: parental Ba/F3 viability inhibitors. actives 1.1% (n = 220,000). CellTiter-Glo ATP luminescence. inhibition, % at 5.6 µM;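 active means inhibition above a per-campaign cutoff, the mean inhibition of all tested compounds plus 3 SD, cut at about 27% in these data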
KLF5 inhibitor: kruppel-like factor 5 inhibition | AID 1700 | DLD-1 KLF5 promoter-luciferase reporter, luminescence | actives 0.23% (n = 290,000) | inhibition, % at 5 µM;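 active means inhibition above a per-plate limit of that plate's mean compound inhibition plus 3 SD, cut at about 60% in these data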;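 further: higher means less KLF5 promoter-driven luciferase light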
Ba/F3 V617F tox: loss of viability in JAK2V617F-driven Ba/F3 cells; Ba/F3 EpoR-JAK2V617F viability, ATP luminescence; inhibition, % at 5.6 µM; actives 1.1% (n = 220,000); AID 1446;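 active means inhibition above the campaign mean plus 3 SD over all tested compounds, cut at about 24% in these data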;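 further: cytokine-independent growth of Ba/F3 cells driven by EpoR plus mutant JAK2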
APP 5UTR inh: APP translation inhibition | SH-SY5Y APP 5'UTR-luciferase reporter, luminescence | inhibition, % at 2 µM | actives 0.82% (n = 190,000) | AID 1285;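 active means inhibition above a set limit, derived from the sample mean plus 3 SD, cut at about 45% in these data; inconclusive means one replicate passes the limit while the other fails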
Large screens that a line does not name were inactive. An excerpt weighted towards active compounds, which were near 2.2% of everything screened.

COc1ccc(C(=O)C(CCCCC(CN(C)C)C(=O)c2ccc(OC)cc2)CN(C)C)cc1 (configuration not stated)	none
CCCC1=C(C(=O)OCC)C(c2ccc(OC)c(C)c2OC)C(C#N)=C(N)O1 (configuration not stated)	none
COC(=O)c1c(-c2ccccc2)csc1NC(=O)c1c(-c2ccccc2)noc1C	aSyn UTR inh 65
COc1ccc(OCC(=O)OCC(=O)NCc2ccc(F)cc2)cc1	APP 5UTR inh 64.5
O=C(O)/C=C/C(=O)Nc1ccc(Oc2ncnc3cc(Cl)ccc23)nc1	none (no result: APP 5UTR inh)
CCc1cccc2c1Sc1ccccc1CC2N1CCNCC1 (configuration not stated)	aSyn UTR inh 104 (no result: IEC-6 tox, BaF3 parental, KLF5 inhibitor, Ba/F3 V617F tox, APP 5UTR inh)
COc1ccc(N2C(=O)CCC(C(=O)N3CCC(C(N)=O)CC3)C2c2ccc(F)cc2)cc1 (configuration not stated)	BaF3 parental 69
Fc1ccc(-n2nnc(-c3cnc4ccccc4c3)n2)cc1	aSyn UTR inh 94
CCOc1ccc(-n2nc3cc(C)c(N)cc3n2)cc1	none (no result: BaF3 parental, Ba/F3 V617F tox, APP 5UTR inh)
O=C(c1cccc(OCc2ccccc2)c1)N1CCOCC1	none
COc1ccc(N2C(=O)CCC(C(=O)O)C2c2ccc(F)cc2)cc1 (configuration not stated)	none
CCOC(=O)CNC(=O)COc1coc(CN2CCN(c3ccccc3F)CC2)cc1=O	none (no result: BaF3 parental, Ba/F3 V617F tox, APP 5UTR inh)
CCc1ccc(-c2nc(C(N)=O)c3[nH]c(=O)n(-c4ccccc4OC)c3n2)cc1	aSyn UTR inh 81.5, APP 5UTR inh 94.6
O=C(CCn1c(=O)oc2ccccc21)Nc1cccc(Br)c1	none (no result: BaF3 parental, Ba/F3 V617F tox, APP 5UTR inh)
CS(=O)(=O)N1CCN(c2ccccc2NC(=O)CSc2ccc(Cl)cc2)CC1	none
O=c1[nH]cnc2c1sc1nc3c(c(-c4ccc(Cl)cc4)c12)CCC3	APP 5UTR inh 51
CCC(=O)NC(=S)NNC(=O)c1ccc(OC)cc1	none
CCC(=O)C1CCCN(C(=O)c2ccc(OC3CCN(C(=O)CCOC)CC3)cc2)C1 (configuration not stated)	none (no result: BaF3 parental, Ba/F3 V617F tox, APP 5UTR inh)
COc1ccc2nc(NC(=O)c3cccc(OCc4c(C)noc4C)c3)sc2c1	APP 5UTR inh 86.1
Cc1ccc(S(=O)(=O)N[C@@H](C)C(=O)N2CCC(C(=O)N[C@@H](Cc3ccccc3)C(=O)O)CC2)cc1	none (no result: BaF3 parental, Ba/F3 V617F tox, APP 5UTR inh)
Cc1ccc(CS(=O)(=O)CCC(=O)NCc2ccccc2Cl)cc1	none (no result: BaF3 parental, Ba/F3 V617F tox, APP 5UTR inh)
COC(=O)Cn1ncc2c3ccccc3n(C)c2c1=O	BaF3 parental 90.2
CCOc1ccc(C(=O)Nc2nnc(SCC(=O)NCC3CCCO3)s2)cc1 (configuration not stated)	aSyn UTR inh 76 (no result: BaF3 parental, Ba/F3 V617F tox, APP 5UTR inh)
Cc1cc(C(=O)COc2cccnc2[N+](=O)[O-])c(C)n1-c1ccccc1	aSyn UTR inh 99.8
O=S(=O)(c1ccc(F)cc1)c1snnc1-c1ccccc1	BaF3 parental 67.5, Ba/F3 V617F tox 60.8, APP 5UTR inh 92.7
Cc1cc(C)c[n+](CC(=O)c2c(C)cc(C)c([N+](=O)[O-])c2C)c1	none (no result: BaF3 parental, Ba/F3 V617F tox, APP 5UTR inh)
CCCCSCCCNC(=O)c1ccc(CS(=O)(=O)c2ccc(OC)cc2)o1	none (no result: BaF3 parental, Ba/F3 V617F tox, APP 5UTR inh)
COc1ccc(Br)cc1/C=N/NC(=O)c1ccc(COc2ccc3c(c2)CCC3)o1	none
Nc1ccc(N=Nc2ccccc2)c(N)n1	none
Cc1nsc2c1ccc1ccccc12	none
O=C1NC(=Nc2ccc(O)cc2)S/C1=C\C=C\c1ccco1	BaF3 parental 60.5, Ba/F3 V617F tox 75.0 (no result: APP 5UTR inh)
CCc1ccc(OCCCOc2ccc(C=O)cc2)cc1	BaF3 parental 101.9
Nc1ccc(Oc2cccc(Oc3ccc(N)cc3)c2)cc1	aSyn UTR inh 87, APP 5UTR inh 49
Cc1cc(C)c(C#N)c(SCc2nnc(-c3ccccc3)o2)n1	aSyn UTR inh 102
Cc1noc(C)c1COc1ccc(CC(=O)NCCc2ccccn2)cc1	none (no result: BaF3 parental, Ba/F3 V617F tox, APP 5UTR inh)
Nc1nnc(SCCCOc2ccc(F)cc2)s1	none (no result: BaF3 parental, Ba/F3 V617F tox, APP 5UTR inh)
CCOC(=O)CSc1nc(=O)n2cccc(C)c2n1	APP 5UTR inh 45
COCCn1c(SCc2cc(=O)n3cc(C)ccc3n2)nc2ccccc2c1=O	none
CCc1ccc2nc(SCC(=O)N3CC(=O)Nc4ccccc43)c(C#N)cc2c1	APP 5UTR inh 94
O=C(COC(=O)c1ccc(Cl)nc1)Nc1cccnc1Cl	none (no result: IEC-6 tox, BaF3 parental, KLF5 inhibitor, Ba/F3 V617F tox, APP 5UTR inh)
COc1ccc(CNc2ncnc3c2[nH]c2ccccc23)cc1	none (no result: APP 5UTR inh)
CN1c2cccc3cccc(c23)N(C)C1(C)C	BaF3 parental 58, Ba/F3 V617F tox 27
Cc1ccc(-c2csc3nc4c5ccccc5c(NCCCN(C)C)nn4c(=O)c23)cc1	aSyn UTR inh 116
O=C(Nc1ccncc1)C1COc2ccccc2O1 (configuration not stated)	none
COc1ccc(OC)c(Nc2cc(C)c3ccccc3n2)c1	KLF5 inhibitor 65.2 (no result: BaF3 parental, Ba/F3 V617F tox, APP 5UTR inh)
CCCCCCCOc1ccc(OC(=O)c2cccnc2)cc1	BaF3 parental 43.8, Ba/F3 V617F tox 57.8
COc1cccc(OCCCCCCN2CCOCC2)c1	APP 5UTR inh 50
COc1ccc(NC(=O)CCS(=O)(=O)c2ccccc2Cl)cc1S(=O)(=O)Nc1ccc(Cl)cc1	BaF3 parental 69
Cc1[nH]c(=O)c(C#N)c(C)c1CCC(=O)NCc1cccc(C(F)(F)F)c1	none (no result: BaF3 parental, Ba/F3 V617F tox, APP 5UTR inh)
Cc1ccc2c(CN(C)Cc3ccc(OC(F)F)cc3)cc(=O)oc2c1C	none (no result: BaF3 parental, Ba/F3 V617F tox, APP 5UTR inh)
O=Cc1ccc(OC(=O)/C=C/c2ccccc2)cc1	none (no result: BaF3 parental, Ba/F3 V617F tox, APP 5UTR inh)
C=CCn1c(SCC(=O)OCC)nc(C(F)(F)F)cc1=O	none
COCCN(Cc1cc2cc(C)cc(C)c2nc1Cl)C(=O)Nc1ccccc1	none
COc1ccc(/C=C/C(=O)NC(=S)NNC(=O)c2cccnc2)cc1	none
Cc1ccc(C23CCC(=O)N2C(C(=O)O)CS3)c(C)c1 (configuration not stated)	none (no result: BaF3 parental, Ba/F3 V617F tox, APP 5UTR inh)
CC1=NNC(=O)/C1=C\c1cn(-c2ccccc2)nc1-c1ccc(Cl)cc1	aSyn UTR inh 98.4
Cc1cc(C)c(OCCCCCn2ccnc2)c(C)c1	none (no result: BaF3 parental, Ba/F3 V617F tox, APP 5UTR inh)
CCCCCn1c2c(c(=N)c3ccccc31)CCC2	BaF3 parental 69, Ba/F3 V617F tox 89 (no result: APP 5UTR inh)
COc1ccc(-c2nnc3n2-c2ccccc2SC3)cc1OC	none
COc1ccc(OCC(=O)NNC(=O)c2cccc(S(=O)(=O)N(C)C)c2)cc1	APP 5UTR inh 50.5
CC1CCC(C(C)C)C(OC(=O)Cn2c(-c3ccc(Br)cc3)[n+](C)c3ccccc32)C1 (configuration not stated)	BaF3 parental 86.8, Ba/F3 V617F tox 101.1
Cc1cc(SCC(=O)N/N=C/c2ccc(O)cc2O)c(C)cc1Br	aSyn UTR inh 78.3, APP 5UTR inh 49.1
Cc1ccc(-n2c(CCC(=O)O)ccc2-c2cccs2)cc1C	BaF3 parental 55
CC1c2[nH]c3ccccc3c2C[C@H]2C(=O)N(CCCN(C)C)CC(=O)N12 (some centres not stated)	none (no result: BaF3 parental, Ba/F3 V617F tox, APP 5UTR inh)
CCCCOn1c(C)c(C(=O)OCC)c2c3nonc3ccc21	none
O=C(N/C(=C\c1cccc(Br)c1)C(=O)N1CCOCC1)c1ccco1	none (no result: BaF3 parental, Ba/F3 V617F tox, APP 5UTR inh)
O=C(NCCCN1CCOCC1)c1ccc(NC(=O)C2COc3ccccc3O2)cc1 (configuration not stated)	BaF3 parental 89.8
O=S(=O)(NCC1CCCO1)c1ccc(-c2ccc(S(=O)(=O)NCC3CCCO3)cc2)cc1 (configuration not stated)	BaF3 parental 80, Ba/F3 V617F tox 52
